This note sets out measurements from the supplement of paper PMC9446081.

± gives the standard deviation of the averaged measurements.

For this test, the target named is MurC (UniProt C4ZRI6). The test is described as follows: relative enzymatic activity vs untreated control (fraction); higher = less inhibition. To be noted: 100 µM; incubation time: 2 h at 37 C. How it is done: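 In vitro enzymatic inhibition assays (ProFoldin kits) for 12 purified essential E. coli enzymes or complexes, each treated with 218 active antibacterial compounds at 100 µM for 2 h at 37°C. Read-outs were fluorescence or absorbance (phosphate detection, dye binding), converted to activity via standard curves and expressed relative to untreated DMSO controls.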
Chain of MurC (C4ZRI6 whole entry, looked up): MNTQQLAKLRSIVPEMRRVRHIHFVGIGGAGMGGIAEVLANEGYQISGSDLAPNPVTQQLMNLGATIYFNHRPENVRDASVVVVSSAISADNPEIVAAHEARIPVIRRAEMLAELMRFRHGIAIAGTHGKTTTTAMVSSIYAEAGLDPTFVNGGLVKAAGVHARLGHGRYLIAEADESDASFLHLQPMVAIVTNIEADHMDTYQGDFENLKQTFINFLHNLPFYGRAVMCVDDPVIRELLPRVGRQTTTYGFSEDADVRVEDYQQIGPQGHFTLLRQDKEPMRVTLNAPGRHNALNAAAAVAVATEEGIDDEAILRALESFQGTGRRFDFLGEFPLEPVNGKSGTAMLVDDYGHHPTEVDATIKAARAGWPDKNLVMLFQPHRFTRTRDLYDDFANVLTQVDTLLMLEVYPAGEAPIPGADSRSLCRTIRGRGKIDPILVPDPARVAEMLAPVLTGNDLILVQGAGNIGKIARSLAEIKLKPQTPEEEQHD
Molecule `CC1(C)SC2C(N3C(=O)C(c4ccccc4)NC3(C)C)C(=O)N2C1C(=O)[O-].[K+]` (stereo not given) had a relative enzymatic activity of 0.925 ± 0.025. In the case of `Cc1scc2c1N(C(=O)CN1CCN(C)CC1)c1ccccc1NC2=O.Cl` it was 0.945 ± 0.037. Molecule `CCC1OC(=O)C(C)C(OC2CC(C)(OC)C(O)C(C)O2)C(C)C(OC2OC(C)CC(N(C)C)C2O)C(C)(O)CC(C)CN(C)C(C)C(O)C1(C)O` (stereo not given) returned a relative enzymatic activity of 0.998 ± 0.082.

Consider `CC[C@H]1OC(=O)C[C@@H](O)[C@H](C)[C@@H](O[C@@H]2O[C@H](C)C[C@H](N(C)C)[C@H]2O)[C@@H](CC=O)C[C@@H](C)C(=O)/C=C/[C@]2(C)O[C@H]2[C@@H]1C`, for which the relative enzymatic activity turned out to be 1.02 ± 0.099. The figure for `NC(=O)N/N=C/c1ccc([N+](=O)[O-])o1` is 1.08 ± 0.033; for `Cc1nnc(SCC2=C(C(=O)O)N3C(=O)[C@@H](NC(=O)Cn4cnnn4)[C@H]3SC2)s1` it is 0.988 ± 0.078. In the case of `CN(C)[C@@H]1C(=O)[C@@H](C(N)=O)C(=O)[C@@]2(O)C(=O)[C@@H]3C(=O)c4c(O)c(NC(=O)CN5CCCC5)cc(F)c4C[C@H]3C[C@@H]12` it was 1.01 ± 0.063; in that of `CC(C)[C@@H](CC[C@@H](C)[C@H]1CC[C@H]2[C@@H]3[C@H](O)C[C@H]4C[C@@H](NCCCNCCCCN)CC[C@]4(C)[C@H]3CC[C@]12C)OS(=O)(=O)O`, 0.882 ± 0.078.

With `CN(C)c1ccc(O)c2c1C[C@H]1C[C@H]3[C@H](N(C)C)C(=O)[C@@H](C(N)=O)C(=O)[C@@]3(O)C(=O)[C@H]1C2=O`, the relative enzymatic activity turned out to be 1.11 ± 0.018.

`O=C1OCCN1N=Cc1ccc([N+](=O)[O-])o1` had a relative enzymatic activity of 1.03 ± 0.054. In the case of `CC[C@H](C)C[C@H](C)CCCCCCCCC(=O)N[C@H]1C[C@@H](O)[C@@H](NCCN)NC(=O)[C@@H]2[C@@H](O)CCN2C(=O)[C@H]([C@H](O)CCN)NC(=O)[C@H]([C@H](O)[C@@H](O)c2ccc(O)cc2)NC(=O)[C@@H]2C[C@@H](O)CN2C(=O)[C@H]([C@@H](C)O)NC1=O` it was 0.94 ± 0.061.

On to `Cl.O=C1CC2(CCCC2)CC(=O)N1CCCCN1CCN(c2ncccn2)CC1`, for which the relative enzymatic activity was 1.073 ± 0.0016. `O=c1[nH]c(=O)n(C2CC(O)C(CO)O2)cc1F` (stereo not given) showed a relative enzymatic activity of 0.948 ± 0.082.

`NC[C@H]1OB(O)c2c(OCCCO)cccc21` gave a relative enzymatic activity of 0.977 ± 0.052.

`N[C@@H](C(=O)N[C@@H]1C(=O)N2C(C(=O)O)=C(Cl)CS[C@H]12)c1ccccc1` returned a relative enzymatic activity of 0.902 ± 0.062.

Consider `COC1(NC(=O)Cc2cccs2)C(=O)N2C(C(=O)[O-])=C(COC(N)=O)CSC21.[Na+]` (stereo not given), for which the relative enzymatic activity stood at 1.15 ± 0.057.

Molecule `CCOC(=O)CCC(=O)O[C@H]1[C@H](O[C@@H]2[C@@H](C)[C@H](O[C@H]3C[C@@](C)(OC)[C@@H](O)[C@H](C)O3)[C@@H](C)C(=O)O[C@H](CC)[C@@](C)(O)[C@H](O)[C@@H](C)C(=O)[C@H](C)C[C@@]2(C)O)O[C@H](C)C[C@@H]1N(C)C` had a relative enzymatic activity of 1.05 ± 0.026. In the case of `O=C(NO)c1cn(-c2cccc(C(=O)N3CCC4(CC3)C(=O)NCN4c3ccccc3)c2)nn1` it was 0.552 ± 0.15.

In the case of `CC(O)C1C(=O)N2C(C(=O)O)=C(SC3CNC(C(=O)N(C)C)C3)C(C)C12` (stereo not given), the relative enzymatic activity worked out at 0.359 ± 0.25. Molecule `CC(=O)OCC1=C(C(=O)[O-])N2C(=O)C(NC(=O)Cc3cccs3)C2SC1.[Na+]` (stereo not given) yielded a relative enzymatic activity of 1.08 ± 0.043. Take `CON=C(C(=O)NC1C(=O)N2C(C(=O)[O-])=C(CSc3nc(=O)c([O-])nn3C)CSC12)c1csc(N)n1.O.O.O.[Na+].[Na+]` (stereo not given): the relative enzymatic activity turned out to be 1.041 ± 0.0071. In the case of `C[C@H]1COc2c(C3(N)CC3)c(F)cc3c(=O)c(C(=O)O)cn1c23` it was 1.01 ± 0.03. In the case of `O=c1[nH]c(=O)n([C@@H]2C[C@@H](O)[C@@H](CO)O2)cc1F` it was 1.02 ± 0.035; in that of `CC1CCc2cc(F)cc3c(=O)c(C(=O)O)cn1c23` (stereo not given), 1.01 ± 0.053. The figure for `COc1cc2c(cc1OC)C(=O)C(CC1CCN(Cc3ccccc3)CC1)C2.Cl` (stereo not given) is 0.993 ± 0.29. Consider `CO/N=C(\C(=O)N[C@@H]1C(=O)N2C(C(=O)O)=C(CSC(=O)c3ccco3)CS[C@H]12)c1csc(N)n1`, for which the relative enzymatic activity amounted to 0.977 ± 0.095. The figure for `Cn1nnnc1SCC1=C(C(=O)[O-])N2C(=O)C(NC(=O)C(O)c3ccccc3)C2SC1.[Na+]` (stereo not given) is 1.091 ± 0.0095; for `CO[C@@H]1[C@@H](OC(=O)c2ccc(C)[nH]2)[C@@H](O)[C@@H](Oc2ccc3c(c2C)OC(=O)[C@H](NC(=O)c2[nH]cc(CC(=O)Nc4cc5ccc(O[C@@H]6OC(C)(C)[C@H](OC)[C@@H](OC(=O)c7ccc(C)[nH]7)[C@H]6O)c(C)c5oc4=O)c2C)C3)CC1(C)C` it is 2.26 ± 0.28; for `CCn1cc(C(=O)O)c(=O)c2cc(F)c(N3CCNC(C)C3)c(F)c21.Cl` (stereo not given) it is 0.984 ± 0.05.

Molecule `CCN1CCN(C(=O)NC(C(=O)NC2C(=O)N3C(C(=O)O)=C(CSc4nnnn4C)CSC23)c2ccc(O)cc2)C(=O)C1=O` (stereo not given) had a relative enzymatic activity of 0.942 ± 0.1. For the molecule `CCCCCCCCCCCCC[N+](C)(C)Cc1ccccc1`, the relative enzymatic activity worked out at 0.106 ± 0.027. In the case of `CO[C@@]12[C@@H]3N[C@@H]3CN1C1=C(C(=O)C(N)=C(C)C1=O)[C@@H]2COC(N)=O` it was 1.08 ± 0.11. Turning to `CN(C)C1C(O)=C(C(N)=O)C(=O)C2(O)C(O)=C3C(=O)c4c(O)ccc(Cl)c4C(C)(O)C3CC12.Cl` (stereo not given), the relative enzymatic activity came to 1.05 ± 0.02.

`Cc1cc(=O)c(C(=O)N[C@@H](C(=O)N[C@@H]2C(=O)N3C(C(=O)O)=C(CSc4nnnn4C)CS[C@H]23)c2ccc(O)cc2)c[nH]1` had a relative enzymatic activity of 1.18 ± 0.11. In the case of `CCCCCCCCCCCCCCCC[N+](C)(C)Cc1ccccc1.[Cl-]` it was 0.176 ± 0.051; in that of `N[C@H]1CCN(c2nc3c(cc2F)c(=O)c(C(=O)O)cn3-c2ccc(F)cc2F)C1`, 0.934 ± 0.034; in that of `CNC1C(O)C(NC)C2OC3(O)C(=O)CC(C)OC3OC2C1O.Cl.Cl` (stereo not given), 0.914 ± 0.024.

The molecule `CNC1C(OC2C(OC3C(O)C(O)C(NC(=N)N)C(O)C3NC(=N)N)OC(C)C2(O)CO)OC(CO)C(O)C1O.O=S(=O)(O)O` (stereo not given) registered a relative enzymatic activity of 1.1 ± 0.059. In the case of `O=[N+]([O-])c1ccc(O)c2ncccc12` it was 1.046 ± 0.004; in that of `COc1ccc2c(c1OC)C(=O)OC2C1c2c(cc3c(c2OC)OCO3)CCN1C.Cl` (stereo not given), 1.45 ± 0.16.
